Here are results for 14 molecules from PMC12136788.

Substitutions are numbered along the chain they refer to. Whole data set: some 24,000 sequences, median “enrichment r” near 0.99, cut for the highest 2% near 3.7. What follows is part of a selection rich in the highest values, with near analogues and random picks from the rest.

Sequences and labels used below:
B1: chr12:39756943:39756944:-_ENSG00000139116_ENST00000544797|hu_mus|hu_hu_hu_mus_False|48_78 (ssRNA)
RNA: GGGAGUUCUACAGUCCGACGAUCGGUUUGGCUGUUACCCCCAAGGGAAUCCUGCAAUAGUCUUGUUAGCUUAGAGUCUCUGUAAGGGACAUGUGUGGCUCUCUUGCUCUUGUCCCCCAAGGCGCUGAUUACAUUCCCAAGAGCCAACAGAGGAUUGAGCAUCA
B2: chr4:140309118:140309119:+_ENSG00000164134_ENST00000296543|hu_mus|FALSE|FALSE (ssRNA)
RNA: GGGAGUUCUACAGUCCGACGAUCGUAUCCAGGAGGCAUGAAAGCCAAAGCAUAAGGGAAAAGCUUAUGACAACUUGCUCUGUAGGCUUCGGCAGCUUCUUUACAGUCUCCUAGGCUACCAUCACACAAGGCUUCCAACACCUCCAACAGAGGAUUGAGCAUCA
B3: chr3:10015032:10015033:+_ENSMUSG00000027533_ENSMUST00000029046|mus_mus|mus_mus_mus_hu_True|1_58 (ssRNA)
RNA: GGGAGUUCUACAGUCCGACGAUCGUUUUUACCAUCACAAGUGAUGAUACAAUCUGGCUUGGCCAUUGCGCCCAUUUUCCUAAGAGCUAUUCCCACUCCUAGCUCCUUCAUGUAUUCAUCAAAGCCUUUGCUGUCCAUCAGGCGCAACAGAGGAUUGAGCAUCA
B4: 64658990_64660614_189_3pUTR_ENSMUSG00000024083_ENSMUST00000024889|mouse|control|control (ssRNA)
RNA: GGGAGUUCUACAGUCCGACGAUCAUCCAAUGAACUGGAACCUGAGGUGUUCUCCUUUGGAACAUCGUCUAGUUCCAACACUUCAUAGUCAUCACCAGCCCGACCCAAGCUUCUUUCAUGCCUGGUCAUACAUGGCUUAAAACUCAACAGAGGAUUGAGCAUCA
B5: 104713310_104714935_678_CDS_ENSG00000198431_ENST00000397736|human|control|control (ssRNA)
RNA: GGGAGUUCUACAGUCCGACGAUCAGCGACAUAGGAUGCUCCAACAACCAGGGUCUUACCCGGGCAGUAAGGCAAGGAGAAAAGAUCAUCACUGCUGAUGCAGUAUUCUUUGUCACCAGGGAUGCCCAAGUAACGUGGUCUUUCCAACAGAGGAUUGAGCAUCA
B6: chr11:4127340:4127341:+_ENSG00000167325_ENST00000300738|hu_mus|hu_hu_hu_mus_False|28_88 (ssRNA)
RNA: GGGAGUUCUACAGUCCGACGAUCGGCAUAGUCAGGGUGCUUCGUGGUCAAGGUUGCGGCUGUCUCAGCAGCCAGGGUGUCCAGUUCCACUGUGGUGACCCCACUAUACAAGCCUUGGAUUACUUUCAUGGUGAUCUGAGCAGGCAACAGAGGAUUGAGCAUCA
B7: 21140421_21141420_1149_CDS_ENSG00000141458_ENST00000269228|human|control|control (ssRNA)
RNA: GGGAGUUCUACAGUCCGACGAUCCUCCAUCCCAUGGACUGGAAAAUCUGAAAACACAGGAGUGAUGGUAAAAGGUGCCUGUCCAUUGUCCUUAUUGAACAUGUAUUCAAUCCAGUUGGUGGCAUUACAGGCGUCAGCGUCCUUCAACAGAGGAUUGAGCAUCA
B8: chr7:74146866:74146867:+_ENSG00000077809_ENST00000416070|hu_hu|motif|central (ssRNA)
RNA: GGGAGUUCUACAGUCCGACGAUCUUCCUUUGCAAGUAAUAUCCUCUCCAGGCGAGGAAUUCCGUAAGUAGAUGGCCUUCGGAAAGGAAUUCCUUCAGGAAGUCCUUCUACAUAAAGAUCUUCAACAUGAGACUGGAAAAGAGGCAACAGAGGAUUGAGCAUCA
B9: chr16:94690093:94690094:+_ENSMUSG00000040785_ENSMUST00000117648|mus_hu|mus_mus_mus_hu_True|68_98 (ssRNA)
RNA: GGGAGUUCUACAGUCCGACGAUCGGGCUGGGAUGACAGCAGACAGCCCUCGAUUCCAGGGGGAAAAAAAAAUAGCCGAUACUAAUUAAAAAGUGUUAAUGAUUUUUGAAAAUCAGAUUACAUCUAUAAAAGAUGAAAAGCAAACAACAGAGGAUUGAGCAUCA
B10: chr3:142455422:142455423:-_ENSMUSG00000004591_ENSMUST00000043812|mus_mus|motif|central (ssRNA)
RNA: GGGAGUUCUACAGUCCGACGAUCGGGAGAACAACAGAGUGACAGCCUAGGAGAAAAAAGGGAAAAACAAAACAAAAAUCGGAUAAAAUUCCAGCCCAGUGAAGAUCAUGAUUUGCAAACAGGCAUAUGGUAAGAGCGAUACAACAACAGAGGAUUGAGCAUCA
B11: chr3:142455422:142455423:-_ENSMUSG00000004591_ENSMUST00000043812|mus_mus|FALSE|FALSE (ssRNA)
RNA: B10 RNA with G80U, G81A
B12: 82880966_82885890_579_3pUTR_ENSMUSG00000000627_ENSMUST00000000641|mouse|control|control (ssRNA)
RNA: GGGAGUUCUACAGUCCGACGAUCGCUGGAAACUGGACACAUCAAUAACCCCGCACUUCGGAUCAAAAGCGAAGGUGCCACACGUGAGGAGGUGAGAGGCAUUGGCAAUGGCGAGAAUCUGGAUAAAAUUGUGACAUUCGUCCUCAACAGAGGAUUGAGCAUCA
B13: 65373527_65373647_4270_3pUTR_ENSMUSG00000024589_ENSMUST00000163516|mouse|control|control (ssRNA)
RNA: GGGAGUUCUACAGUCCGACGAUCAGGGAGGCAGGAGCAAUCGCCACGAGUGAUAUUCGUGAAAAAAAAAAAAAAAAUGGAAACAAAACCAGAUGUGACCUCCAUAAAGUGCCUUCAGAAGGGACGCAGAUACAGCAAAGGAAGCAACAGAGGAUUGAGCAUCA
B14: chr14:49642940:49642941:-_ENSMUSG00000061244_ENSMUST00000162175|mus_mus|motif|central (ssRNA)
RNA: GGGAGUUCUACAGUCCGACGAUCUAAAGCAUAAUCAAUAUGCUCAAUACAUAAAAAUUCCACAAGAAUGGUAAAAAUUCGGAAGGCAUUCCUUGGUAAAUCAGAAGGAUCAGAAAGCCUAUGACAUCUUUCAAAGGCUUGUUUCAACAGAGGAUUGAGCAUCA

The target in this experiment is T1, UNK ZnF1-3 (human, UniProt Q9C0B0 31-174).
T1 sequence: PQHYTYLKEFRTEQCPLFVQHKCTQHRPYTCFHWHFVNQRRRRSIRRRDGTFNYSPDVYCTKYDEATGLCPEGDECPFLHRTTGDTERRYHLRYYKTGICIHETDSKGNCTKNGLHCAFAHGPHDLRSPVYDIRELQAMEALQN
Kind of experiment: nsRBNS (natural sequence RNA bind-n-seq); RBNS binding buffer (assumed for nsRBNS): 25 mM Tris pH 7.5, 150 mM KCl, 3 mM MgCl2, 0.01% Triton X-100, 500 ug/ml BSA, 20 U/ml SUPERase-In, 4 C; UNK is unkempt and MSI1 is Musashi-1; names of the RNAs are library labels; protein concentration not given here; high values mean tight binding.
Take B1: the binding signal was 0.772 enrichment R. Consider B2, for which the binding signal was determined as 0.414 enrichment R. Next, B3: 0.728 enrichment R. Next, B4: 0.333 enrichment R.

With B5, the binding signal amounted to 1.69 enrichment R. The result for B6 reads 0.876 enrichment R; that for B7, 0.935 enrichment R; that for B8, 0.729 enrichment R.

For B9, the binding signal stood at 3.34 enrichment R. In the case of B10, the binding signal was found to be 5.45 enrichment R.

As for B11, the binding signal was determined as 4.59 enrichment R.

In turn, B12 yielded a binding signal of 2.22 enrichment R. For the molecule B13, the binding signal came out at 6.96 enrichment R. The result for B14 reads 0.426 enrichment R.
